The results in this text go back to ChEMBL document CHEMBL4303122, “Identification of potential treatments for COVID-19 through artificial intelligence-enabled phenomic analysis of human cells infected with SARS-CoV-2” (2020).

Over roughly 1,600 compounds, “Hit score” has its median near 0.13; the highest 2% begin near 0.46. For the sample, the highest values were picked, then their nearest neighbours and some compounds at random.

The test system of this assay is SARS-CoV-2. The experiment in a line: Antiviral activity against SARS-CoV-2 (USA-WA1/2020 strain) measured by imaging in HRCE cells at MOI 0.4 after 96 hrs (reported as hit score from 0-1 for on-disease vs off-disease activity: scores >0.6 considered hits). The class given is functional, Homo sapiens.
`O=C(O)c1cc2ccccc2c(Cc2c(O)c(C(=O)O)cc3ccccc23)c1O` [PAMOIC ACID] came in with a Hit score of 0.0734. With `Brc1ccc(NC2C3CC4CC(C3)CC2C4)cc1` (stereo not drawn) the figure was 0.3495; with `Nc1cccc2c(=O)[nH][nH]c(=O)c12.[Na+]`, 0.2367; with `CN[C@@H](C)[C@H](O)c1ccccc1.Cl` [EPHEDRINE HYDROCHLORIDE], 0.3718. Then `CC(=O)[C@@]1(O)CC[C@H]2[C@@H]3C[C@H](C)C4=CC(=O)CC[C@]4(C)[C@H]3CC[C@@]21C`, with 0.2069; and `C=CC[C@@H]1/C=C(\C)C[C@H](C)C[C@H](OC)[C@H]2O[C@@](O)(C(=O)C(=O)N3CCCC[C@H]3C(=O)O[C@H](/C(C)=C/[C@@H]3CC[C@@H](O)[C@H](OC)C3)[C@H](C)[C@@H](O)CC1=O)[C@H](C)C[C@@H]2OC` [TACROLIMUS ANHYDROUS], with 0.3285. Then `COc1ccc(CCNCC(O)COc2cccc(C)c2)cc1OC` (stereo not drawn) [BEVANTOLOL], with 0.3675; and `OCC(O)COc1cccc2ccccc12` (stereo not drawn), with 0.1908; and `NS(=O)(=O)c1cc(-c2nnn[nH]2)c(NCc2cccs2)cc1Cl` [AZOSEMIDE], with 0.09549.

Compound `CCN(CC)C(=O)Nc1ccc(OCC(O)CNC(C)(C)C)c(C(C)=O)c1` (stereo not drawn) [CELIPROLOL] had a Hit score of 0.5089. Consider `CC(C)(O)CNc1nc(Nc2ccnc(C(F)(F)F)c2)nc(-c2cccc(C(F)(F)F)n2)n1` [ENASIDENIB], for which the Hit score is 0.1439. Then `CCn1c(=O)c2c(nc(/C=C/c3ccc(OC)c(OC)c3)n2C)n(CC)c1=O` [ISTRADEFYLLINE], with 0.1372; and `O=[N+]([O-])/N=C1\NCCN1Cc1ccc(Cl)nc1` [IMIDACLOPRID], with 0.158. Regarding `CC1(C)S[C@@H]2[C@H](NC(=O)[C@H](NC(=O)N3CCN(S(C)(=O)=O)C3=O)c3ccccc3)C(=O)N2[C@H]1C(=O)O` [MEZLOCILLIN], the Hit score is given as 0.1621.

`C[C@]12CC[C@H](O)CC1=CC[C@@H]1[C@@H]2CC[C@]2(C)C(c3cccnc3)=CC[C@@H]12` [ABIRATERONE] registered a Hit score of 0.3975. As to `CO[C@H]1/C=C/O[C@@]2(C)Oc3c(C)c(O)c4c(O)c(cc(O)c4c3C2=O)NC(=O)/C(C)=C\C=C\[C@H](C)[C@H](O)[C@@H](C)[C@@H](O)[C@@H](C)[C@H](OC(C)=O)[C@@H]1C` [RIFAMYCIN], the Hit score was 0.1815. Compound `OC(CCN1CCCC1)(c1ccccc1)C1CCCCC1` (stereo not drawn) [PROCYCLIDINE] returned a Hit score of 0.2175.

Turning to `Cc1nccn1CCC(C(N)=O)(c1ccccc1)c1ccccc1` [IMIDAFENACIN], the Hit score came out at 0.008612.

Consider `CS(=O)(=O)c1ccc(C(=O)Nc2ccc(Cl)c(-c3ccccn3)c2)c(Cl)c1` [VISMODEGIB], for which the Hit score stood at 0.5244. Compound `CCc1cc2c(cc1CC)CC(NC[C@H](O)c1ccc(O)c3[nH]c(=O)ccc13)C2` [INDACATEROL] yielded a Hit score of -0.2891. With `O=C(O)COCCN1CCN([C@H](c2ccccc2)c2ccc(Cl)cc2)CC1` [LEVOCETIRIZINE] the figure was -0.05445; with `Cc1c(Cl)c(C)[n+]([O-])c(Cl)c1-c1noc(-c2cc(O)c(O)c([N+](=O)[O-])c2)n1` [OPICAPONE], -0.07412; with `O=C(Nc1ccc(Cl)cc1)Nc1ccc(Cl)c(Cl)c1` [TRICLOCARBAN], 0.4616. Then `O=C(O)c1ccccc1C(=O)Nc1ccc(S(=O)(=O)Nc2nccs2)cc1` [PHTHALYLSULFATHIAZOLE], with 0.0541.

For the compound `C=CCNc1nc(NCC=C)nc(N2CCN(C(c3ccc(F)cc3)c3ccc(F)cc3)CC2)n1` [ALMITRINE], the Hit score came out at 0.7206. Then `CC(COc1ccccc1Cc1ccccc1)N1CCCCC1` (stereo not drawn) [BENPROPERINE], with 0.02777; and `CNC(=O)c1cc(Oc2ccc(NC(=O)Nc3ccc(Cl)c(C(F)(F)F)c3)cc2)ccn1` [SORAFENIB], with 0.2484. The compound `COc1ccccc1OCC(O)CO` (stereo not drawn) [GUAIFENESIN] had a Hit score of 0.2008.
